# EWS-Fli block: EWS/Fli transcriptional activity inhibition; A673 NR0B1-luciferase reporter, viability-normalised; inhibition, % at 12.6 µM; hit rate 0.67% among 350,000; AID 651661;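 active = mean inhibition of at least 50% after viability correction, with every replicate also passing that limit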;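 note: firefly luciferase signal divided by Alamar Blue viability fluorescence both relative to DMSO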
# LMP1 NFkB inh: reduces LMP1-driven NF-kappaB luciferase signal; inhibition, % at 12.5 µM; LMP1-induced NF-kappaB luciferase reporter cells, luminescence; hit rate 0.69% among 350,000; in the data active = inhibition above about 41%;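 note: 0% = neutral control wells and 100% = reference inhibitor control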
# TROY signal inh: inhibitors of TROY-dependent NF-kB signaling | Q293 LMP1-TROYcd NF-kB luciferase reporter, 4 h | inhibition, % at 10 µM | hit rate 0.98% among 360,000 | AID 1347056;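 active = compounds whose plate-normalised and pattern-corrected inhibition of the luciferase reporter signal at the single screening dose is 50% or more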
# PAX8 reporter: PAX8 transcriptional activity inhibition | RMG-I TPO-luciferase reporter, SteadyGlo, 24 h | hit rate 1.2% among 360,000 | inhibition, % at 12.6 µM | AID 652154;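 active = mean replicate inhibition at least 60% with every replicate also reaching 60%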;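 note: luciferase light reporting Pax8 driven TPO promoter activity; plate controls were median of neutral control wells for no effect and mitoxantrone controls for full effect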
# TWEAK Fn14 block: inhibitors of TWEAK-Fn14 interaction signaling; AID 1159606; TWEAK-stimulated Fn14 reporter cells, luciferase luminescence, 8 h; hit rate 2% among 360,000; inhibition, % at 10 µM; in the data active = inhibition above about 50%
# LGR2 inh: inhibitors of bursicon-induced Drosophila LGR2 receptor cAMP signaling; inhibition, % at 9.99 µM; AID 720647; HEK293 LGR2, CRE-luciferase, bursicon-stimulated, 4 h; hit rate 0.35% among 380,000;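 active = drop in luminescence signal, shown as inhibition above about 50% in the replicate tests, limit read from the data, passing the limit was not always enough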;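 note: agonist challenge used bursicon conditioned medium at about half maximal strength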
# Active calls of the source: *; ? = inconclusive; / = no result given; ! = repeats disagree. Only some compounds are listed: those with a hit (about 3.1% of all), similar ones and a draw of the others.
SMILES,EWS-Fli block,LMP1 NFkB inh,TROY signal inh,PAX8 reporter,TWEAK Fn14 block,LGR2 inh
C[C@H]1CN([C@@H](C)CO)C(=O)c2cccc(NC(=O)C3CCCCC3)c2O[C@H]1CN(C)S(=O)(=O)c1ccc(F)cc1,5.2,/,/,/,/,-5.5
CCc1nc(Nc2cccc(O)c2)c2oc3ccccc3c2n1,/,-9.7,75.7*,/,70.0*,/
O=C(NCc1ccc2c(c1)OCO2)c1nc(S(=O)(=O)Cc2ccccc2)ncc1Cl,/,-8.3,60.0*,22.4,72.9*,0.9
COc1ccc([Si](C)(C)[C@@H]2[C@@H](CCn3cc([C@H](O)c4ccccc4)nn3)O[C@]3(C(=O)N(c4ccccc4)c4ccccc43)[C@H]2C)cc1,-3.2,/,/,21.1,/,/
C[C@@H]1CCCCO[C@@H](CN(C)Cc2ccccc2)[C@@H](C)CN([C@@H](C)CO)C(=O)c2cc(NC(=O)Nc3ccc(C(F)(F)F)cc3)ccc2O1,-15.8,/,/,52.0,/,3.8
O=C(C[C@H]1C[C@@H]2c3cc(NC(=O)c4cccnc4)ccc3O[C@@H]2[C@@H](CO)O1)NCc1ccncc1,-3.6,/,/,/,/,5.0
Cc1nn(C2CCS(=O)(=O)C2)c(Cl)c1/C=C/C(=O)OCC(=O)c1cc(C)n(-c2ccc(F)cc2)c1C (stereo not drawn),12.4,26.6,41.9,34.1,58.7*,19.1
CS(=O)(=O)c1ccccc1C(=O)Nc1ccccc1Cc1ccccc1,1.1,-1.9,-14.9,1.5,11.5,2.1
CC(C)NC(=O)N(C)C[C@@H]1OCCCC[C@H](C)Oc2ccc(NS(=O)(=O)c3ccc(Cl)cc3)cc2C(=O)N([C@H](C)CO)C[C@H]1C,-23.6,/,/,15.4,/,-8.1
Cc1cccc(-c2cc3c(nn2)-c2ccccc2C3=O)c1,/,-1.4,-41.6,/,50.3*,-23.2
COc1ccc(NC(=O)N(C)C[C@H]2Oc3ncc(-c4cccnc4)cc3C(=O)N([C@@H](C)CO)C[C@@H]2C)cc1,0.2,/,/,8.3,/,0.9
Cc1ccc(C)c(/C=C/C(=O)c2ccccc(=O)c2O)c1,32.8,-110.7,5.2,26.3,32.5,9.8
COC(=O)c1ccc(CN2CC(=O)N3[C@H](CO)[C@@H](c4ccc(-c5ccc(OC)cc5)cc4)[C@H]3C2)cc1,/,/,/,/,/,0.6
COc1ccc(N2C(=O)CC(Sc3nnc(-c4ccccc4)o3)C2=O)cc1 (stereo not drawn),/,?,-9.6,107.0*,-6.6,/
O=C(CSc1nnc(-c2cccs2)n1CC1CCCO1)N1CCCC1 (stereo not drawn),-0.4,1.6,-9.5,-2.3,6.7,-9.7
O=C(C1CCC(Cn2c(=S)[nH]c3ccccc3c2=O)CC1)N1CCN(c2ccccc2)CC1 (stereo not drawn),/,11.1,19.7,9.4,30.9,/
COc1ccc(NC(=O)Cn2nnc(-c3ccccc3NS(=O)(=O)c3ccccc3)n2)cc1,/,-4.6,32.8,/,54.3*,/
CO[C@H]1CN(C)C(=O)c2ccc(NC(=O)Nc3cccc(F)c3)cc2OC[C@@H](C)N(C(=O)C2CC2)C[C@@H]1C,-6.2,/,/,/,/,4.6
CC1=NNC(=O)/C1=C\c1cn(-c2ccccc2)nc1-c1ccc(F)cc1,/,2.4,74.6*,/,99.9*,/
CN1C(=O)c2cc(NC(=O)Nc3cccc(Cl)c3)ccc2OC[C@H]2O[C@@H](CC(=O)O)CC[C@H]21,-2.5,/,/,-0.1,/,1.7
COc1ccc(C(=O)C(CN2CCOCC2)c2ccccc2)cc1 (stereo not drawn),3.3,?,4.7,/,36.7,54.0*
c1ccc(-c2noc(-c3ccc4ccccc4c3)n2)cc1,/,9.1,69.4*,/,80.8*,/
CC(C)CN(C(=O)COc1ccc2ccc(=O)oc2c1)C1CCS(=O)(=O)C1 (stereo not drawn),-0.3,4.3,-12.2,-16.4,61.3*,2.9
COc1cc(NC(=O)NCc2ccco2)ccc1-c1ccc(NC(=O)NCc2ccco2)cc1OC,-7.6,0.9,20.8,67.3*,-130.5,1.4
O=C(Nc1ccccc1O)C(c1ccccc1)c1ccccc1,30.3,16.6,25.1,13.3,64.5*,31.2
SMILES,EWS-Fli block,LMP1 NFkB inh,TROY signal inh,PAX8 reporter,TWEAK Fn14 block,LGR2 inh
CN(c1ccccc1)S(=O)(=O)c1cccc(C(=O)NCCc2ccc(O)c(O)c2)c1,36.9,5.5,56.1*,13.8,39.2,/
Cc1ccc(NC(=O)c2cc(C)n(-c3cccc(C)c3)c2C)cc1,-97.3,-62.2,44.5,-163.5,36.7,-65.4
CC(C)OC(=O)c1cc(C(=O)c2cc(Br)ccc2O)coc1=N,9.8,-2.2,17.3,15.1,22.0,0.9
Cc1ccc2nc(-c3ccc(NC(=O)COC(=O)c4ccc(Br)o4)cc3)sc2c1,/,6.9,7.4,-50.6,59.2*,?
O=C(N/N=C/c1cn(-c2ccccc2)nc1-c1cccnc1)c1cccnc1,-4.3,-3.8,7.7,-16.2,-3.7,-12.8
O=C(N/N=C/c1cn(-c2ccccc2)nc1-c1cc2ccccc2o1)c1cccnc1,1.3,-31.7,63.4*,13.4,84.6*,?
CC(=O)Nc1ccc(-c2ccnc3c2CC(C(=O)NCc2cccc(Cl)c2)O3)cc1 (stereo not drawn),69.6*,/,-12.4,/,-0.8,/
COc1ccc(-c2ccc(C3[C@H]4CNC[C@@H]3N4Cc3nccs3)cc2)cc1 (stereo partly drawn),/,/,/,/,/,18.5
CCCCNc1c(-c2cccc(-c3ccc(OC)cc3)c2)nc2cc(C)ccn12,25.8,8.8,29.1,3.3,31.3,91.5*
O=C(N[C@H]1CC[C@H](CCn2cc(C3CCCCC3)nn2)O[C@H]1CO)c1cccnc1,-2.6,/,/,-3.2,/,17.3
C[C@@H](NC(=O)C[C@@H]1CC[C@H](NC(=O)Nc2ccc3c(c2)OCO3)[C@H](CO)O1)c1ccccc1,10.1,/,/,-2.2,/,11.7
CC(C)(C)C1CCc2c(sc(NC(=O)CSc3ncn[nH]3)c2C#N)C1 (stereo not drawn),/,-1.2,-17.5,22.2,17.7,/
C[C@H](CO)N1C[C@H](C)[C@@H](CN(C)Cc2ccc(Cl)c(Cl)c2)OCCCC[C@H](C)Oc2ccc(NS(=O)(=O)c3cccs3)cc2C1=O,10.0,/,/,71.1*,/,-9.2
Cc1ccc(/C=C2\SC(=S)N(CCCC(=O)Nc3cccnc3)C2=O)cc1,/,71.8*,14.7,/,26.7,/
COc1cccc(S(=O)(=O)N[C@@H]2CC[C@H](CC(=O)NCc3ccccc3)O[C@H]2CO)c1,6.3,/,/,2.9,/,-5.1
